Results from PubChem BioAssay AID1159580 (chemical genetic matrix, 2015).
Values joined by “and” are separate entries in the source; they are usually repeats but may differ in a detail not shown here. Equal entries are not always repeated. The whole screen tested about 5,500 compounds, of which about 2,000 (36%) were called active. Roughly 18% stayed inconclusive and do not appear here. Cut-off read from the data, not from the text of the source: active = normalized growth mostly below about 0.91 (no sharp cut-off); inconclusive = no clear call, values can overlap the other calls; inactive = mostly above about 0.92. The list shows a part of the results.

Assay: chemical genetic growth profiling, strain panel (AID 1159580);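 note: tested at 20 µM; growth read once vehicle control cultures reached saturation at 30 °C; 1 = growth at the plate median or of vehicle wells; lower values mean less growth of the strain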
Settings: S. cerevisiae deletion strains, growth OD

Measured: normalized growth

CC(C)=CCOc1c2occc2cc2ccc(=O)oc12
inactive: locus YAL021C, strain ccr4, stronger effect = lower value 0.963 | locus YBR231C, strain swc5, stronger effect = lower value 0.922 | locus YCR088W, strain abp1, stronger effect = lower value 0.928 | locus YDL005C, strain med2, stronger effect = lower value 0.947 | locus YDL040C, strain nat1, stronger effect = lower value 0.934 | locus YDR069C, strain doa4, stronger effect = lower value 0.923 | locus YDR159W, strain sac3, stronger effect = lower value 0.944 | locus YDR195W, strain ref2 1.07 | locus YDR297W, strain sur2, stronger effect = lower value 0.926 | locus YDR335W, strain msn5, stronger effect = lower value 0.942 | locus YEL003W, strain gim4, stronger effect = lower value 0.929 | locus YEL037C, strain rad23, stronger effect = lower value 0.937 | locus YEL061C, strain CIN8 (second series), stronger effect = lower value 0.929 | locus YER015W, strain faa2, stronger effect = lower value 0.935 | locus YER016W, strain bim1, stronger effect = lower value 0.927 | locus YER111C, strain swi4, stronger effect = lower value 0.929 | locus YFR010W, strain ubp6, stronger effect = lower value 0.938 | locus YGL227W, strain vid30, stronger effect = lower value 0.918 | locus YHR013C, strain ard1, stronger effect = lower value 0.87 | locus YHR027C, strain rpn1, stronger effect = lower value 0.954 | locus YHR030C, strain SLT2, stronger effect = lower value 0.978 | locus YHR079C, strain IRE1, stronger effect = lower value 0.975 | locus YIL073C, strain SPO22, stronger effect = lower value 0.792 | locus YJL115W, strain asf1, stronger effect = lower value 0.922 | locus YJL154C, strain vps35, stronger effect = lower value 0.935 | locus YJL187C, strain SWE1, stronger effect = lower value 0.929 | locus YJR066W, strain TOR1, stronger effect = lower value 0.891 | locus YLL026W, stronger effect = lower value 0.931 | locus YLR113W, strain HOG1, stronger effect = lower value 1.02 | locus YLR357W, strain rsc2, stronger effect = lower value 0.871 | locus YMR231W, strain pep5, stronger effect = lower value 0.936 | locus YNL183C, strain NPR1, stronger effect = lower value 0.912 | locus YNL209W, strain ssb2, stronger effect = lower value 0.936 | locus YNL248C, strain rpa49, stronger effect = lower value 0.936 | locus YOL012C, strain htz1 0.448 | locus YOR061W, strain CKA2, stronger effect = lower value 0.917 | locus YOR070C, strain gyp1, stronger effect = lower value 0.93 | locus YOR080W, strain dia2, stronger effect = lower value 0.921 | locus YOR106W, strain vam3, stronger effect = lower value 0.881 | locus YOR231W, strain MKK1, stronger effect = lower value 0.955 | locus YOR265W, strain rbl2, stronger effect = lower value 0.93 | locus YPL106C, strain sse1, stronger effect = lower value 0.941 | locus YPL256C, strain CLN2, stronger effect = lower value 0.969
0.297 (active) and 0.984 (inactive): locus YJL095W, strain BCK1, stronger effect = lower value
active: locus YAL013W, strain DEP1, stronger effect = lower value 0.734 | locus YAL026C, strain drs2, stronger effect = lower value 0.874 | locus YAL030W, strain snc1, stronger effect = lower value 0.928 | locus YBL061C, strain skt5, stronger effect = lower value 0.892 | locus YBR009C, strain hhf1, stronger effect = lower value 0.851 | locus YBR021W, strain FUR4, stronger effect = lower value 0.74 | locus YBR023C, strain chs3, stronger effect = lower value 0.864 | locus YBR171W, strain sec66, stronger effect = lower value 0.865 | locus YBR229C, strain ROT2, stronger effect = lower value 0.896 | locus YBR279W, strain paf1, stronger effect = lower value 0.921 | locus YCL011C, strain gbp2, stronger effect = lower value 0.849 | locus YCL016C, strain dcc1, stronger effect = lower value 0.859 | locus YCL029C, strain bik1, stronger effect = lower value 0.804 | locus YCL061C, strain MRC1, stronger effect = lower value 0.876 | locus YCL069W, strain vba3, stronger effect = lower value 0.912 | locus YDL035C, strain GPR1, stronger effect = lower value 0.857 | locus YDL074C, strain BRE1, stronger effect = lower value 0.606 | locus YDL101C, strain DUN1, stronger effect = lower value 0.559 | locus YDL185W, strain tfp1, stronger effect = lower value 0.875 | locus YDL192W, strain arf1, stronger effect = lower value 0.67 | locus YDR001C, strain nth1, stronger effect = lower value 0.899 | locus YDR101C, strain arx1, stronger effect = lower value 0.808 | locus YDR137W, strain rgp1, stronger effect = lower value 0.729 | locus YDR150W, strain NUM1, stronger effect = lower value 0.899 | locus YDR162C, strain NBP2, stronger effect = lower value 0.507 | locus YDR318W, strain mcm21, stronger effect = lower value 0.649 | locus YDR334W, strain swr1, stronger effect = lower value 0.892 | locus YDR388W, stronger effect = lower value 0.837 | locus YDR392W, strain spt3, stronger effect = lower value 0.353 | locus YDR502C, strain sam2, stronger effect = lower value 0.736 | locus YER110C, stronger effect = lower value 0.728 | locus YER155C, strain BEM2 (second series), stronger effect = lower value 0.509 | locus YER155C, strain BEM2, stronger effect = lower value 0.575 | locus YER167W, strain BCK2, stronger effect = lower value 0.722 | locus YGL078C, strain dbp3, stronger effect = lower value 0.92 | locus YGL086W, strain mad1, stronger effect = lower value 0.678 | locus YGL167C, strain pmr1, stronger effect = lower value 0.887 | locus YGL173C, strain kem1, stronger effect = lower value 0.885 | locus YGL240W, strain doc1, stronger effect = lower value 0.741 | locus YGL248W, strain PDE1, stronger effect = lower value 0.672 | locus YGL253W, strain hxk2, stronger effect = lower value 0.807 | locus YGR135W, strain pre9, stronger effect = lower value 0.666 | locus YGR252W, strain gcn5, stronger effect = lower value 0.519 | locus YHR079C, strain IRE1 (second series), stronger effect = lower value 0.856 | locus YHR094C, strain hxt1, stronger effect = lower value 0.821 | locus YHR129C, strain ARP1, stronger effect = lower value 0.652 | locus YHR142W, strain chs7, stronger effect = lower value 0.679 | locus YHR200W, strain rpn10, stronger effect = lower value 0.822 | locus YIL066C, strain RNR3, stronger effect = lower value 0.697 | locus YIL125W, strain kgd1, stronger effect = lower value 0.895 | locus YIR030C, strain dcg1, stronger effect = lower value 0.842 | locus YJL092W, strain hpr5, stronger effect = lower value 0.9 | locus YJL095W, strain BCK1 (second series), stronger effect = lower value 0.898 | locus YJL129C, strain trk1, stronger effect = lower value 0.774 | locus YJL134W, strain LCB3, stronger effect = lower value 0.895 | locus YJL164C, strain tpk1, stronger effect = lower value 0.859 | locus YJL166W, strain qcr8, stronger effect = lower value 0.895 | locus YJL168C, strain set2, stronger effect = lower value 0.875 | locus YJL187C, strain SWE1 (second series), stronger effect = lower value 0.739 | locus YJR043C, strain POL32, stronger effect = lower value 0.742 | locus YKL009W, strain mrt4, stronger effect = lower value 0.844 | locus YKL068W, stronger effect = lower value 0.898 | locus YKL085W, strain MDH1 (second series), stronger effect = lower value 0.898 | locus YKL085W, strain MDH1, stronger effect = lower value 0.898 | locus YKL160W, strain elf1, stronger effect = lower value 0.898 | locus YKL190W, strain CNB1, stronger effect = lower value 0.854 | locus YKR001C, strain vps1, stronger effect = lower value 0.599 | locus YKR026C, strain gcn3, stronger effect = lower value 0.905 | locus YKR091W, strain srl3, stronger effect = lower value 0.929 | locus YLL001W, strain dnm1, stronger effect = lower value 0.862 | locus YLL041C, strain sdh2, stronger effect = lower value 0.919 | locus YLR027C, strain aat2, stronger effect = lower value 0.893 | locus YLR039C, strain RIC1, stronger effect = lower value 0.429 | locus YLR058C, strain SHM2, stronger effect = lower value 0.748 | locus YLR102C, strain apc9, stronger effect = lower value 0.843 | locus YLR221C, strain rsa3, stronger effect = lower value 0.821 | locus YLR258W, strain gsy2, stronger effect = lower value 0.908 | locus YLR262C, strain YPT6 (second series), stronger effect = lower value 0.749 | locus YLR262C, strain YPT6, stronger effect = lower value 0.448 | locus YLR268W, strain sec22, stronger effect = lower value 0.695 | locus YLR320W, strain mms22, stronger effect = lower value 0.652 | locus YLR330W, strain CHS5, stronger effect = lower value 0.507 | locus YLR342W, strain FKS1 (second series), stronger effect = lower value 0.416 | locus YLR342W, strain FKS1, stronger effect = lower value 0.86 | locus YLR370C, strain arc18, stronger effect = lower value 0.906 | locus YLR371W, strain rom2, stronger effect = lower value 0.582 | locus YLR384C, strain iki3, stronger effect = lower value 0.9 | locus YLR418C, strain cdc73, stronger effect = lower value 0.28 | locus YML016C, strain PPZ1, stronger effect = lower value 0.875 | locus YML032C, strain rad52, stronger effect = lower value 0.676 | locus YML120C, strain ndi1, stronger effect = lower value 0.875 | locus YML124C, strain tub3, stronger effect = lower value 0.827 | locus YMR058W, strain fet3, stronger effect = lower value 0.886 | locus YMR078C, strain ctf18, stronger effect = lower value 0.781 | locus YMR125W, strain sto1, stronger effect = lower value 0.826 | locus YMR129W, stronger effect = lower value 0.921 | locus YMR205C, strain PFK2, stronger effect = lower value 0.817 | locus YMR223W, strain ubp8, stronger effect = lower value 0.736 | locus YMR307W, strain GAS1, stronger effect = lower value 0.443 | locus YNL067W, strain RPL9B, stronger effect = lower value 0.764 | locus YNL071W, strain lat1, stronger effect = lower value 0.573 | locus YNL153C, strain GIM3, stronger effect = lower value 0.73 | locus YNL233W, strain BNI4, stronger effect = lower value 0.517 | locus YNL250W, strain rad50, stronger effect = lower value 0.884 | locus YNL271C, strain bni1, stronger effect = lower value 0.849 | locus YNL298W, strain CLA4, stronger effect = lower value 0.823 | locus YNL307C, strain MCK1, stronger effect = lower value 0.222 | locus YNL322C, strain KRE1 (second series), stronger effect = lower value 0.904 | locus YNR049C, strain mso1, stronger effect = lower value 0.914 | locus YNR052C, strain pop2, stronger effect = lower value 0.877 | locus YOL006C, strain TOP1, stronger effect = lower value 0.373 | locus YOL147C, strain pex11, stronger effect = lower value 0.551 | locus YOR001W, strain rrp6, stronger effect = lower value 0.89 | locus YOR069W, strain VPS5, stronger effect = lower value 0.783 | locus YOR083W, strain WHI5, stronger effect = lower value 0.86 | locus YOR136W, strain idh2, stronger effect = lower value 0.851 | locus YOR144C, strain elg1, stronger effect = lower value 0.717 | locus YOR184W, strain ser1, stronger effect = lower value 0.459 | locus YOR270C, strain vph1, stronger effect = lower value 0.592 | locus YOR290C, strain snf2, stronger effect = lower value 0.787 | locus YOR316C, strain cot1, stronger effect = lower value 0.86 | locus YPL051W, strain arl3, stronger effect = lower value 0.908 | locus YPL055C, strain LGE1, stronger effect = lower value 0.657 | locus YPL078C, strain atp4, stronger effect = lower value 0.843 | locus YPL240C, strain hsp82, stronger effect = lower value 0.912 | locus YPR119W, strain clb2, stronger effect = lower value 0.837 | locus YPR141C, strain kar3, stronger effect = lower value 0.869 | locus YPR163C, strain tif3, stronger effect = lower value 0.34 | locus YPR167C, strain met16, stronger effect = lower value 0.782 | strain wtn01, stronger effect = lower value 0.708
